Most compounds without a hit are left out; they make up all but 2.8% or so of the library.
TRPM1 prom inh: MITF TRPM1 promoter inhibition in SK-MEL-5 cells. SK-MEL-5 TRPM1 promoter luciferase, 24 h. inhibition, % at 12.5 µM. 0.83% of 330,000 active. AID 488899;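 active means mean inhibition across replicates of 60% or more, whatever share of single replicates reaches that level; inconclusive means some that reach 60%, reason not given; inactive means mean inhibition across replicates below 60%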
Beta2AR agonist: human beta-2 adrenergic receptor agonism by FAP. Am2.2-beta2AR cells, FAP receptor internalization, flow cytometry. response, % (concentration not given with the values). 0.43% of 340,000 active;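 active means response above a set limit, near 3 SD of response in nonfluorescent compounds, cut at about 42% in these data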
Target sequence (P07550 whole entry, looked up): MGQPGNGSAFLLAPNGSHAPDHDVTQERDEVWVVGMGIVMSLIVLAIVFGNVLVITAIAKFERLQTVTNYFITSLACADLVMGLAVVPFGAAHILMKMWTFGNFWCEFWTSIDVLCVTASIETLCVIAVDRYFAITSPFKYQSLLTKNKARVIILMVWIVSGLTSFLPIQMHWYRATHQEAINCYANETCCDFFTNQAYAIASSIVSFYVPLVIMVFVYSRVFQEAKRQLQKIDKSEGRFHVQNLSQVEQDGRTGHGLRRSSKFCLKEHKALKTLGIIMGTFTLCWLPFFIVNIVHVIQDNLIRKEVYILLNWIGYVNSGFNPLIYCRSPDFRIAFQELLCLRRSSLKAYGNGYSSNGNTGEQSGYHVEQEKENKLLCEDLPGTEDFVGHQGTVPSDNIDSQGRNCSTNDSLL
KKLEB cytotox: counter-screen for CF NF-kB inhibitors: cytotoxicity; KKLEB CF airway cells viability, ATPlite luminescence, overnight; hits give low values; cells stimulated with P. aeruginosa culture filtrate; activity change (cytotoxicity), % at 5 µM; 0.36% of 360,000 active; AID 602141;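 active means corrected activity change at or below -50% at 5 µM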
Peg3 promoter: Peg3 promoter activity inhibition; HeLa PEG-Prom luciferase reporter, luminescence, overnight; inhibition, % at 20 µM; 1.7% of 360,000 active; AID 588405;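 active means inhibition of at least 50% at 20 µM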
HIF-2a inh: inhibitors of HIF-2a; 786-0 RCC cells HIF-2a reporter, luciferase luminescence, overnight; inhibition, % at 18.8 µM; 0.72% of 360,000 active;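 active means inhibition of the luminescence signal of 40% or more relative to plate controls, in a single-dose primary screen at 18.75 µM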
CF NFkB block: inhibitors of cystic fibrosis induced NF-kB. KKLEB NF-kB-GFP reporter, PAF-induced, GFP fluorescence overnight. inhibition, % at 5 µM. 0.86% of 360,000 active;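 active means at least 50% inhibition at 5 µM, scaled per plate between neutral and stimulator controls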;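 further: PAF is a Pseudomonas aeruginosa culture filtrate used as stimulus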
A number is an active result; - = inactive; ? = inconclusive; . = not tested or not shown.

SMILES	TRPM1 prom inh	Beta2AR agonist	KKLEB cytotox	Peg3 promoter	HIF-2a inh	CF NFkB block
O=C(COC(=O)c1cccc(S(=O)(=O)N2CCCCC2)c1)NCc1cccc(Cl)c1	.	.	-	-	-	-
Cn1cc(C(=O)c2ccc(Cl)cc2Cl)cc1C(=O)N/N=C(\N)COc1ccc(Cl)cc1	-	90.4	-	52.6	-	-
CC(=O)Nc1cccc(-c2ccnc3c2CC(C(=O)Nc2cccc(Oc4ccccc4)c2)O3)c1 (stereo unspecified)	.	.	-	51	-	-
CNC(=O)c1nnsc1S(=O)c1ccc(Cl)cc1 (stereo unspecified)	?	-	-	102.6	-	90.9
COc1ccc(C(O)c2nc(-c3ccc4ccccc4c3)cs2)cc1 (stereo unspecified)	.	.	-	-	-	-
CNC(=O)CCc1nc(-c2ccc(C(C)(C)C)cc2)no1	-	-	-	-	-	-
C[C@]12CCC(=O)C=C1CC[C@@H]1[C@@H]2CC[C@@]2(C)[C@H]1CC[C@]2(O)C(=O)CO	-	-	-	-	-	-
O=C(N/N=C/c1c(O)ccc2ccccc12)c1cccnc1	-	-	-	52	-	-
CN1CCN(Cc2nc3ccccc3c(=O)n2Cc2nc(-c3ccc([N+](=O)[O-])cc3)cs2)CC1	66.1	.	-	72.3	-	-
CCOc1cc(/C=N\NC(=O)c2ccc(NC(=O)C(C)(C)C)cc2)ccc1OC(=O)c1ccc(C)cc1	-	-	-	-	-	-
Cc1cc(C)c(NC(=O)c2cccc(NC(=O)c3ccco3)c2)c(C)c1	-	-	-	73	-	-
CC1(Oc2cccc(F)c2)CCN(Cc2ccc(-c3ccccn3)cc2)C1 (stereo unspecified)	.	.	-	-	-	-
NC(Cc1ccc(C(F)(F)F)cc1)c1csc(Nc2nccc(C(F)(F)F)n2)n1 (stereo unspecified)	.	.	-	92.4	-	-
CC12CCC(C/C1=N\N=C1\NC(=O)/C(=C\c3ccc(Cl)cc3)S1)C2(C)C (stereo unspecified)	-	-	-94	-	-	89
O=C1NC[C@H](c2ccccc2)OC(=O)[C@@H](Cc2ccc(F)cc2)C/C=C\C[C@H]1CC(=O)N(CCO)Cc1ccccc1	-	-	-53	68	-	84
Cc1c(C(=O)Nc2ccc(F)c(F)c2)oc2ccc(S(=O)(=O)N3CCCCC3)cc12	-	-	-	64.5	-	-
COc1cc(C(C[N+](=O)[O-])c2c(N)n(C)c(=O)n(C)c2=O)ccc1O (stereo unspecified)	-	-	-	-	-	-
COC1C(CO)OC(n2c3c(Cl)cccc3c3c4c(c5c6cccc(Cl)c6[nH]c5c32)C(=O)NC4=O)C(O)C1O (stereo unspecified)	86	-	-	-	-	-
CNC(=O)c1cccc(NC(=O)c2cc(-c3ccccc3)nc3c2cnn3C(C)C)c1	-	-	-	59.1	-	-
Cc1cc(C(=O)CSc2nc3ccccc3[nH]2)c(C)n1CC1CCCO1 (stereo unspecified)	-	-	-	102	-	-
CCN1C(=O)[C@H]2[C@@H](c3ccc(C)cc3)N[C@]3(CCCN(CCC(C)C)C3=O)[C@H]2C1=O	.	.	-	-	-	-
CCOC(=O)C(=O)/C(C#N)=C/Nc1ccccc1	-	-	-	-	-	-
CS(=O)(=O)N1CCCCC1c1cc(C(=O)Nc2cccc3c2CCCC3)no1 (stereo unspecified)	.	.	-	-	-	-
COc1cc(/C=N/NS(=O)(=O)c2ccc(C)cc2)ccc1OCc1ccc(C(=O)O)cc1	72	-	-	-	-	-
C=CC(=O)Nc1ccc(CN2C(=O)N(c3c(Cl)c(OC)cc(OC)c3Cl)Cc3cnc(NCCCCN(CC)CC)nc32)cc1	-	-	-	52	-	-
SMILES	TRPM1 prom inh	Beta2AR agonist	KKLEB cytotox	Peg3 promoter	HIF-2a inh	CF NFkB block
Nc1cccc(-c2cc3ccccc3oc2=O)c1	-	-	-	-	41	-
C=C1C(=O)C=C2CN(C(=O)c3ccccc3)[C@@](Cc3ccc(F)cc3)(C(=O)OC)[C@@H]12	99	79	-91	99	97	75
COCCNC(=O)C1CCCN(C(=O)c2ccc(C(F)(F)F)nc2C)CC1 (stereo unspecified)	.	.	-	-	-	-
COc1ccccc1Cc1c(C2CCCCC2)nc2ccc(Cl)cn12	.	.	-	-	-	-
O=C(/C=C/c1ccco1)NC(=S)Nc1ccc(C(=O)O)cc1	-	-	-	-	-	-
COc1cccc(C#Cc2cnc3c(c2)C(=O)N([C@@H](C)CO)C[C@H](C)[C@H](CN(C)C(=O)C2CCC2)O3)c1	.	.	-	-	-	-
c1cc2cc(CNc3nc(NCC4CC4)nc4ccsc34)ccc2o1	.	.	-	-	-	-
COc1ccccc1CNc1nc(NCc2ccccc2OC)c2sccc2n1	.	.	-	58	-	-
CC(C)Cn1c(N)c(C(=O)COC(=O)c2cnc(Cl)c(Cl)c2)c(=O)n(C)c1=O	-	-	-	74	-	-
CCN(CC)CCCNC(=O)c1cc(-c2ccccc2)c(N2CCCCC2)s1	-	-	-	97	-	-
Cc1cccc(C(=O)N2CCC(Cc3ccccc3)CC2)c1[N+](=O)[O-]	-	-	-	-	-	-
C=CCn1c(SCC(=O)Nc2sccc2C(N)=O)nc2ccc(Cl)cc2c1=O	-	-	-	52	-	-
COc1ccc(NC(C)C(=O)N/N=C/c2c(O)ccc3ccccc23)cc1 (stereo unspecified)	-	-	-	57	-	-
COc1cccc(/C=C2\SC(=S)N(CCC(=O)NCCc3ccc(O)cc3)C2=O)c1	-	-	-	95	-	-
Cn1nc(C(C)(C)C)cc1N1C(=O)CCC1(C)C(=O)Nc1ccc2ccccc2c1 (stereo unspecified)	.	.	-	-	-	-
C[C@H](CO)N1C[C@H](C)[C@@H](CN(C)C(=O)Oc2ccccc2)OCc2cn(nn2)CCCC1=O	.	.	-	-	-	-
CN=c1scc(C)n1/N=C/c1ccc(O)c(O)c1O	-	69.0	-	-	-	-
Cc1ccc(-c2ccc(CN3C(C)C(=O)N(Cc4cn(Cc5ccco5)nn4)CCS3(=O)=O)cc2)cc1 (stereo unspecified)	.	.	-	-	-	-
CCCCCCCCCCn1c2c(c(=N)c3c1CCC3)CCC2	80.7	-	-63.7	97.6	63.8	58.8
NC1=NC(=Nc2cccc(S(N)(=O)=O)c2)c2ccccc21	-	-	-	-	-	-
CN1CCN(c2ccc(CNC[C@H]3O[C@@H](n4cnc5c(=O)[nH]c(N)nc54)[C@H](O)[C@@H]3O)c(F)c2)CC1	.	.	-	-	-	-
CCN1CCN(c2cc(C(C)(C)C)nc3c(-c4ccccc4)c(C)nn23)CC1	-	-	-	51	-	-
C=CCn1c(SCc2ccc(C(=O)NCCO)cc2)nc2sc(C)c(C)c2c1=O	-	-	-	-	-	-
NS(=O)(=O)c1ccc(NC2=CC(=O)C(=O)c3ccccc32)cc1	78	-	-	-	-	94
O=C1c2ccccc2C(c2nnnn2-c2ccc3c(c2)OCCO3)N1Cc1ccccc1 (stereo unspecified)	.	.	.	.	-	.
Cc1cnc(C(=O)OCC(=O)N2c3ccccc3NC(=O)C2(C)C)cn1	-	-	-	-	-	-

Assay outcomes from PubChem BioAssay.
